About 83,000 compounds went through this panel and 20% of them were active in at least one assay; those are over-represented in the sample as a whole.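 Cells were grown in 96-well plates and exposed to the test compound at a single concentration for 48 hours; results are reported as percent growth, with values below 10 considered active.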 Activity calls are given as the source filed them.
How the values were obtained:
Assay in all cases: NCI-60 one-dose screen, 48 h (100 = growth as untreated, 0 = no growth, -100 = all killed)
NCI-H23 lung = conditions: 10 µM unless noted
NCI-H226 lung = conditions: 10 µM unless noted
NCI-H322M lung = conditions: 10 µM unless noted
HOP-62 NSCLC = conditions: 10 µM unless noted
NCI-H460 lung = conditions: 10 µM unless noted
786-0 renal = conditions: 10 µM unless noted
MDA-MB-231 breast = conditions: 10 µM unless noted
SF-268 CNS = conditions: 10 µM unless noted
SF-539 CNS = conditions: 10 µM unless noted
M14 melanoma = conditions: 10 µM unless noted
HCT-15 colon = conditions: 10 µM
U251 CNS = conditions: 10 µM unless noted
UO-31 renal = conditions: 10 µM unless noted
SK-OV-3 ovarian = conditions: 10 µM unless noted
OVCAR-3 ovarian = conditions: 10 µM unless noted
MDA-MB-435 melanoma = conditions: 10 µM unless noted
SW-620 colon = conditions: 10 µM unless noted
MCF7 breast = conditions: 10 µM unless noted
HCT-116 colon = conditions: 10 µM unless noted
KM12 colon = conditions: 10 µM unless noted

Measured: growth

COc1cc[c]([Hg][Cl])cc1
active: HCT-15 colon -42.8% | U251 CNS -26% | OVCAR-3 ovarian -71.5%
inactive: NCI-H23 lung 47% | NCI-H226 lung 100% | NCI-H322M lung 99.1% | HOP-62 NSCLC 82.6% | NCI-H460 lung 43.9% | 786-0 renal 56% | MDA-MB-231 breast 46.2% | SF-268 CNS 56.8% | SF-539 CNS 85.2% | M14 melanoma 17% | UO-31 renal 96.6% | SK-OV-3 ovarian 120% | MDA-MB-435 melanoma 34.3% | SW-620 colon 18.9% | MCF7 breast 27.9% | HCT-116 colon 48.4% | KM12 colon 102%

Cc1cccc(N(C)c2cccc3c2C(=O)[Se]C3)c1C
active: HCT-116 colon 3.47%
inactive: NCI-H23 lung 31.2% | NCI-H226 lung 36.6% | NCI-H322M lung 72.8% | HOP-62 NSCLC 18.8% | NCI-H460 lung 62.8% | 786-0 renal 78% | MDA-MB-231 breast 53.6% | SF-268 CNS 52.4% | SF-539 CNS 56.4% | M14 melanoma 26.7% | HCT-15 colon 31.6% | U251 CNS 47% | UO-31 renal 23% | SK-OV-3 ovarian 188% | OVCAR-3 ovarian 66.3% | MDA-MB-435 melanoma 78% | SW-620 colon 67.1% | MCF7 breast 49.6% | KM12 colon 14.6%

CN(C)P1(N(C)C)=NP(N(C)C)(N(C)C)=NP(N(C)C)(N(C)C)=N1
inactive: NCI-H23 lung 106% | NCI-H226 lung 99.5% | NCI-H322M lung 98.8% | HOP-62 NSCLC 99% | NCI-H460 lung 107% | 786-0 renal 101% | MDA-MB-231 breast 107% | SF-268 CNS 105% | SF-539 CNS 104% | M14 melanoma 101% | HCT-15 colon 101% | U251 CNS 97.9% | UO-31 renal 83.1% | SK-OV-3 ovarian 106% | OVCAR-3 ovarian 106% | MDA-MB-435 melanoma 109% | SW-620 colon 103% | MCF7 breast 95.4% | HCT-116 colon 102% | KM12 colon 104%

c1ccc(CCN2CCCCC2Cc2ccccc2)cc1 (centres undefined)
inactive: NCI-H23 lung 86.2% | NCI-H226 lung 102% | NCI-H322M lung 78.5% | HOP-62 NSCLC 97.2% | NCI-H460 lung 116% | 786-0 renal 102% | MDA-MB-231 breast 96.4% | SF-268 CNS 99.4% | SF-539 CNS 101% | M14 melanoma 94.7% | HCT-15 colon 104% | U251 CNS 98.5% | UO-31 renal 74.7% | SK-OV-3 ovarian 106% | OVCAR-3 ovarian 103% | MDA-MB-435 melanoma 118% | SW-620 colon 107% | MCF7 breast 96.1% | HCT-116 colon 78.1% | KM12 colon 103%

Nc1ncnc2c1c(C(=O)NO)cn2C1OC(CO)C(O)C1O (centres undefined)
active: NCI-H23 lung -4.58% | NCI-H322M lung 3.28% | HOP-62 NSCLC 5.73% | NCI-H460 lung -21.6% | 786-0 renal 9.38% | MDA-MB-231 breast -6.16% | SF-268 CNS -24.7% | SF-539 CNS -32.4% | M14 melanoma -53.8% | HCT-15 colon -9.1% | UO-31 renal -58.2% | SK-OV-3 ovarian -18.2% | OVCAR-3 ovarian -49.3% | MDA-MB-435 melanoma -72% | SW-620 colon -3.16% | MCF7 breast -47.3% | HCT-116 colon 7.69% | KM12 colon -29.9%
inactive: NCI-H226 lung 13.6% | U251 CNS 11.9%

O=C1NC2(CCNCC2)Nc2ccccc21
inactive: NCI-H23 lung 100% | NCI-H226 lung 97.7% | NCI-H322M lung 109% | HOP-62 NSCLC 96.6% | NCI-H460 lung 110% | 786-0 renal 107% | MDA-MB-231 breast 120% | SF-268 CNS 106% | SF-539 CNS 114% | M14 melanoma 100% | HCT-15 colon 113% | U251 CNS 91.2% | UO-31 renal 89.4% | SK-OV-3 ovarian 103% | OVCAR-3 ovarian 108% | MDA-MB-435 melanoma 104% | SW-620 colon 102% | MCF7 breast 107% | HCT-116 colon 100% | KM12 colon 105%

COc1cc(C2(C#N)CCN(C)CC2)cc(OC)c1OC
inactive: NCI-H23 lung 104% | NCI-H226 lung 110% | NCI-H322M lung 129% | HOP-62 NSCLC 103% | NCI-H460 lung 102% | 786-0 renal 102% | MDA-MB-231 breast 98.8% | SF-268 CNS 90.9% | SF-539 CNS 111% | M14 melanoma 90.9% | HCT-15 colon 97.2% | U251 CNS 101% | UO-31 renal 79.8% | SK-OV-3 ovarian 105% | OVCAR-3 ovarian 108% | MDA-MB-435 melanoma 103% | SW-620 colon 97.3% | MCF7 breast 95.7% | HCT-116 colon 91.8% | KM12 colon 100%

COc1ccc(C(c2ccc(OC)cc2)C(Cl)(Cl)Cl)cc1
inactive: NCI-H23 lung 81.9% | NCI-H226 lung 96.9% | NCI-H322M lung 106% | HOP-62 NSCLC 83.1% | NCI-H460 lung 91.8% | 786-0 renal 74.4% | MDA-MB-231 breast 93% | SF-268 CNS 88.6% | SF-539 CNS 79.5% | M14 melanoma 84.5% | HCT-15 colon 91.8% | U251 CNS 90.4% | UO-31 renal 53.4% | SK-OV-3 ovarian 96.2% | MDA-MB-435 melanoma 72.4% | SW-620 colon 89.4% | MCF7 breast 92.6% | HCT-116 colon 61.8% | KM12 colon 83.8%

Source: PubChem BioAssay (NCI)
